Many of the other results were omitted from the sample, so hits are more common in it than they were.
AmpC inh no detg – qHTS Inhibitors of AmpC Beta-Lactamase (assay without detergent). P00811. AmpC nitrocefin hydrolysis, absorbance 480 nm, 0.0001% Triton. Potency, µM (series often up to 57.1 µM), for inactives: top-dose activity change, negative = inhibition, most hits filed as inhibitors. 0.52% of 330,000 active. AID 485341, 2010;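 also: potency is read from the fitted curve at half-maximal effect; plate controls were no compound for no effect and no enzyme for full effect; nearly all actives have a fitted effect of over 20% in size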
Target sequence (P00811 whole entry, looked up): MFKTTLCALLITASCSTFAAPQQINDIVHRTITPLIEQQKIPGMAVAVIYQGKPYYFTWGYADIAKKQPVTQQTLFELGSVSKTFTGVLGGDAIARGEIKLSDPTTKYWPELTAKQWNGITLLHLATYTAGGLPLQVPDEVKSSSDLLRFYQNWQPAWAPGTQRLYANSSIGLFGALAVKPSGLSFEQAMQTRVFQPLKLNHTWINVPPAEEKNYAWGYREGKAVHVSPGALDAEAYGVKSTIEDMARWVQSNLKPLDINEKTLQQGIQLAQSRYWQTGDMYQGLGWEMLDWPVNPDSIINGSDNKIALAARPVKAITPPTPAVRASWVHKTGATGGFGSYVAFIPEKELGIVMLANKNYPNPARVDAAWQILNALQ
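AmpC (5.3 nM in the dispensed reagent) in 20 mM phosphate pH 7.0 with 0.01% (detergent screen) or 0.0001% Triton X-100 was preincubated with compounds for 15 min at room temperature. Nitrocefin was then added from an 800 uM solution, and hydrolysis was followed at 480 nm.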
Shiga inhibitor – A qHTS for Small Molecule Inhibitors of Shiga Toxin. Vero cells, Shiga toxin protein synthesis inhibition reporter. inhibition, % at 38.7 µM. 9.2% of 290,000 active. AID 2315, 2010; in the data active = inhibition mostly above about 28%, no sharp cut-off; inactive = mostly below about 43%; also: 0% is about no effect
AmpC detergent – qHTS Inhibitors of AmpC Beta-Lactamase (assay with detergent) | Potency, µM (titrated, usually from 114 µM), inactives show top-dose activity change, negative = inhibition, usual class: inhibitors | 0.041% of 370,000 active | AmpC hydrolysis of nitrocefin, absorbance 480 nm, 0.01% Triton | P00811;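 also: potency is read from the fitted curve at half-maximal effect; 0% = no-compound wells and -100% = no-enzyme wells; nearly all actives have a fitted effect of over 25% in size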
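20 mM phosphate pH 7.0 + 0.01% (detergent screen) or 0.0001% Triton X-100; 5.3 nM AmpC reagent; cpd preinc 15 min RT; nitrocefin (800 uM stock) to start; A480 q20 s × 4 min; Activity was normalised to no-enzyme and no-compound control wells.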
Cycloheximide cs – Cycloheximide Counterscreen for Small Molecule Inhibitors of Shiga Toxin | cell reporter, cycloheximide protein synthesis inhibition counterscreen | AID 2314, 2010 | 12% of 300,000 active | max response, %; in the data active = max response mostly above about 13%, no sharp cut-off; inactive = mostly below about 14%; also: read at 38.3 µM for the half of the compounds with a filed dose; 0% is about no effect
NS1 inh – qHTS Assay for Inhibitors of Influenza NS1 Protein Function; Potency, µM (highest dose often 46.1 µM), inactives show at the highest dose activity, positive = more growth; 0.4% of 270,000 active; calls by dose curve; also: potency is read from the fitted curve at half-maximal effect; actives are rising curves; nearly all actives have a fitted effect of over 50% in size
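A cell-based growth assay was used: compounds that relieve NS1-induced slow growth of budding yeast raise OD600. Assay medium was yeast nitrogen base with ammonium sulphate and -URA supplement, pH 6.0, with 2% galactose.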
* hit, by the source's call; ? = inconclusive; nt = no result shown; [ ] = remark or other dose. Unless noted, calls follow the shape of the dose curve; as a rule, active = well fitted curve in the direction sought with a large enough effect; inconclusive = small, poorly fitted or top-dose-only effect, or another doubt; inactive = no such curve, though single readings can be large; an effect the other way counts as inactive or inconclusive.

SMILES | AmpC inh no detg | Shiga inhibitor | AmpC detergent | Cycloheximide cs | NS1 inh
FC(F)(F)c1ccnc(Sc2n[nH]c(C(F)(F)F)n2)c1 | -29.2% | -0.8 | 0.9% | -0.7 | -51.6%
Cn1c(-c2ccccc2)c(/C=N/NC(=O)c2cccnc2)c2ccccc21 | 50.5% | 68.5* | ? | 20.7* | nt
COC(CNC(=O)c1ccc2c(c1)ncn2C1CCCCCC1)OC | -0.6% | 4.0 | -4.9% | -2.6 | 0.0%
O=C(NC1CCCC1)c1cc(-c2ccccc2O)on1 | -30.0% | 91.4* | -7.9% | 33.8* | -6.2%
CCOc1ccc2c(c1)[C@@H]1C=CC[C@@H]1[C@H](c1ccccc1Cl)N2 | nt | nt | 1.4% | nt | nt
Fc1ccccc1Nc1n[nH]c(=S)s1 | -39.3% | 69.2* | 1.5% | 26.2* | 0.2%
CC(/C=C/c1ccccc1F)=N\NC(=O)C(C)C | -21.8% | 41.9* | -12.8% | 35.1* | -5.1%
NC(=O)Cn1nnc(-c2ccc(NC(=O)c3ccc(F)cc3)cc2)n1 | -16.0% | 70.0* | -0.6% | 27.3* | nt
COc1ccc(OC)c(NC(=O)Cn2c(=O)n(-c3ccc(Cl)cc3)c(=O)c3c(C)c(C)sc32)c1 | nt | nt | 7.7% | nt | nt
Cc1cc(/C=C2/C(=N)N3C(c4ccccc4)=CSC3=NC2=O)c(C)n1-c1ccccc1 | -37.8% | -6.3 | -2.5% | 19.9* | 14.0%
NC(=O)C(C(=O)/C=C/c1ccc(Cl)cc1)=C1SCCS1 | -34.3% | 39.2 | -10.9% | 15.4* | -1.6%
CCc1ccc(NC(=O)CNC(=O)[C@@H]2Cc3ccccc3CN2)cc1 | -13.0% | 2.7 | -0.5% | 4.5 | -8.6%
CSc1ccc(C(=O)NC2CCSc3ccccc32)cc1 (stereo not drawn) | -34.3% | 38.3 | -1.3% | 11.4* | -1.9%
Cc1ccc(NS(=O)(=O)c2ccc(C(=O)NCc3cccnc3)cc2)cc1 | -9.6% | 75.9* | 2.1% | 55.0* | -2.0%
C/C(CC(=O)Nc1ccc2c(c1)OCO2)=N\NC(=O)OC(C)(C)C | -8.8% | -4.5 | -3.0% | 17.8 | nt
N#CC1(c2ccccc2)CCCN1C(=O)c1ccc(Br)cc1 (stereo not drawn) | -28.5% | -9.2 | -7.8% | -1.2 | -5.1%
O=C(CN1CCN(c2ccccc2O)CC1)Nc1ccnn1C1CCCC1 | -10.7% | nt | -4.1% | nt | nt
O=C(CCCN1C(=O)[C@H]2CC=CC[C@H]2C1=O)NCc1nc(-c2ccc(Cl)cc2)no1 | 127.2% | 14.0 | -7.4% | -2.6 | -12.9%
O=C(O)CN1C(=O)SC(Nc2ccccc2C(=O)O)C1=O (stereo not drawn) | -8.5% | 10.8 | -14.1% | 6.8 | 0.7%
CC(=O)N1CCCc2cc(S(=O)(=O)N3CCC(N(C)C(C)C)CC3)ccc21 | nt | nt | 5.0% | nt | nt
O=C(COC(=O)c1ccc(Cl)c(S(=O)(=O)N2CCCCCC2)c1)Nc1ccccc1 | -21.7% | 56.0* | -16.7% | 35.2* | 34.4%
COc1cc(OC)nc(NC(=O)NS(=O)(=O)c2ccccc2Cl)n1 | -16.8% | -5.6 | -4.0% | -0.6 | 1.1%
CN(Cc1ccccc1)C(=O)COC(=O)c1ccc2c(c1)OCO2 | -10.2% | 53.8* | -1.2% | 33.3* | -0.7%
COc1ccc(OC)c(CNS(=O)(=O)c2c(C(=O)N3CCC(C)CC3)c(C)n(C)c2C)c1 | nt | nt | 5.9% | nt | nt
CCC(=O)N1CCN(c2ccc(NC(=O)COc3ccccc3[N+](=O)[O-])cc2)CC1 | 88.8% | -5.9 | 0.9% | 0.8 | 5.7%
SMILES | AmpC inh no detg | Shiga inhibitor | AmpC detergent | Cycloheximide cs | NS1 inh
O=C(CCN1C(=O)C2C3CCC(C3)C2C1=O)OCC(=O)c1ccc(Cl)cc1 (stereo not drawn) | 60.9% | -2.0 | -12.7% | -3.3 | -60.8%
CCC(C)Nc1nc(-c2c[nH]c3ccccc23)cs1 (stereo not drawn) | -31.2% | 14.8 | -10.5% | 30.7* | 0.2%
COc1ccc2cnn(CCOc3ccccc3)c(=O)c2c1OC | 4.1% | 59.2 | ? | 34.0* | -63.6%
O=C(O)CCC(=O)Nc1ccc(Cc2ccc(NC(=O)CCC(=O)O)cc2)cc1 | -11.7% | -9.2 | 1.3% | -1.5 | 3.0%
CC1CCc2c(sc3nnn(CC(=O)Nc4ccc(Cl)cc4)c(=O)c23)C1 (stereo not drawn) | nt | nt | 0.0% | nt | nt
O=c1[nH]c(/C=C/c2ccc(Br)cc2)nc2ccccc12 | -15.7% | 85.1* | -0.8% | 44.6* | -2.3%
Cc1cc(C(=O)OCC(=O)Nc2ccc(F)cc2F)c(C)o1 | -35.3% | 13.7 | -3.1% | 16.6* | -17.6%
Cc1cc(C(=O)Nc2ccc(F)cc2C)cs1 | -1.5% | 30.6 | 3.3% | -4.1 | -4.6%
CCn1cc([N+](=O)[O-])c(C(=O)Nc2nc3ccc(OC)cc3s2)n1 | -15.1% | 40.9 | -2.4% | 15.0* | -2.0%
Cn1nnc2c(N3CCN(c4ccccc4F)CC3)ncnc21 | nt | nt | 0.5% | nt | nt
Cc1cc(Cl)ccc1NC(=S)NCCc1ccc(Cl)cc1 | -36.3% | 51.6 | -11.1% | 9.5* | -112.8%
NC(=O)COC(=O)c1ccc2noc(-c3ccccc3)c2c1 | 7.8% | 81.0* | -0.2% | 57.2* | 3.7%
CC(=O)c1ccc(N2CCN(C(=O)c3noc4c3CSc3ccccc3-4)CC2)cc1 | -20.2% | 13.4 | -3.9% | 16.8* | ?
CCOC(=O)CNC(=O)CSc1ncnc2c1cnn2-c1ccc(OC)cc1 | -7.0% | 15.9 | ? | 28.8* | -1.7%
NC(=O)c1nsc(C(=O)N(c2cccc(F)c2)C(C(=O)NCc2ccccc2)c2ccc(O)cc2)c1N (stereo not drawn) | 7.94µM* | 22.4 | -6.5% | 6.5 | 0.9%
N#Cc1ccc(NC(=S)NC(=O)C2CCCCC2)cc1 | -28.9% | nt | nt | nt | nt
C[C@H](CC(=O)O)C(C(=O)O)C(=O)O | nt | nt | nt | nt | -0.7%
Cc1occc1C(=O)NN=C1C2CC3CC(C2)CC1C3 | -19.0% | 30.0* | -12.2% | 27.9* | 9.4%
CN(C)c1cccc(/C=C(\C#N)c2ccccc2)c1 | -41.2% | 77.5* | -9.0% | 41.6* | -13.5%
CSc1nc(N)n2nc(-c3ccccc3)cc2n1 | -5.2% | 69.9* | -0.9% | 36.6* | -3.3%
Cc1sc(=NC(=O)c2ccco2)n(C)c1-c1ccc(F)cc1 | -29.0% | 126.0* | -9.0% | 43.6* | -46.5%
OCCNCc1ccc(OCc2ccc(Cl)cc2Cl)cc1 | 66.9% | 35.4 | 2.5% | 25.2* | -3.9%
Cc1ccc(C)c(N2CCN(S(=O)(=O)c3ccc4oc(=O)c5ncn(C)c5c4c3)CC2)c1 | nt | nt | -5.0% | nt | nt
Cc1cc(C)c2c(N)c(C(=O)c3ccc(Cl)cc3)sc2n1 | -22.6% | 26.1 | -4.7% | 5.0 | -5.6%
Nc1nc(SCc2ccc(Cl)cc2Cl)nc2nc3c(cc12)CCCC3 | 15.8µM* | -8.1 | -3.8% | -4.6 | 6.9%
CCn1cc(C(=O)Nc2ccc3c(c2)OCCO3)c2cc(OC)c(OC)cc2c1=O | 124.7% | 28.9 | -0.7% | 11.6* | 3.4%
Cc1cc(C(=O)CN2C(=O)NC3(CCCc4ccccc43)C2=O)c(C)n1C (stereo not drawn) | 18.2% | -3.9 | -3.6% | -1.2 | 5.0%

Screening results deposited in PubChem by National Center for Advancing Translational Sciences (NCATS).
